Bioassay records deposited in PubChem by several laboratories.
This is a sample that favours compounds with a hit; in the whole collection about 4.3% have one here.
BoNT-F LC inh: inhibitors of Botulinum neurotoxin F light chain protease; inhibition, % at 10 µM; Multiplex microsphere protease cleavage assay, flow cytometry; 0.22% of 360,000 active; in the data active means inhibition above about 35%, passing the limit was not always enough; inconclusive means no clear call, values can overlap the other calls
MazEF act: activators of E. coli MazEF toxin-antitoxin RNase. P0AE70. FAM/BHQ RNA-DNA oligo cleavage fluorescence, 5 h. activation, % at 20 µM. 0.32% of 350,000 active; in the data active means activation above about 50%
Target sequence (P0AE70 whole entry, looked up): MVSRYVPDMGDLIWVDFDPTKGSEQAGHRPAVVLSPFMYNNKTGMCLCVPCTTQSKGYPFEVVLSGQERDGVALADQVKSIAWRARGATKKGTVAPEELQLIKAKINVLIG
BoNT-A LC inh2: blocks Botulinum neurotoxin A light chain protease. AID 588499. inhibition, % at 10 µM. multiplex microsphere protease substrate cleavage, flow cytometry. 0.17% of 360,000 active
PfHsp40 rescue: compounds rescuing yeast from Plasmodium falciparum HSP40 toxicity; growth rescue, % at 12.5 µM; S. cerevisiae expressing PfHsp40, growth rescue, ATP luminescence; 0.68% of 340,000 active; in the data active means growth rescue above about 28%, passing the limit was not always enough; inconclusive means no clear call, values can overlap the other calls;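 further: yeast W303a lacking pdr1 and pdr3 grown in galactose medium; growth measured after three days at 30 °C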
Bead autofluor: counter-screen for toxin protease inhibitors: compound fluorescence; AID 624483; fluorescence intensity (concentration not given with the values); compound autofluorescence counterscreen, microsphere flow cytometry; hits give high values; 3.1% of 360,000 active; in the data active means fluorescence intensity above about 16000; inconclusive means no clear call, values can overlap the other calls
Anthrax LF prot: blocks Bacillus anthracis lethal factor protease. 0.12% of 360,000 active. P15917. inhibition, % at 10 µM. multiplex microsphere protease cleavage assay, LF. AID 588501
Of the large screens only hits and unclear results are named; the others gave an inactive call. Unless noted, no stated cut-off is given here; in the data, active means inhibition above about 30%; inconclusive means no clear call, values can overlap the other calls; inactive means below that.

Cc1cccc(Cn2c(Sc3nc(C)cs3)nc3c2c(=O)[nH]c(=O)n3C)c1	BoNT-A LC inh2 inconclusive, Bead autofluor 19241
O=C(CCCC(=O)c1ccccc1)Nc1ccc(O)cc1	none
N#C/C(=C(/O)Cc1ccccc1)P(=O)(c1ccccc1)c1ccccc1	BoNT-F LC inh inconclusive
COC(=O)c1ccc(NC(=O)CSc2nnc(-c3ccccc3)n2C)cc1	none
CCN(CC)c1ccc(NC(=O)c2ccccn2)cc1S(=O)(=O)Nc1ccccc1OC	none
Cc1cccc(-n2c(=O)c(C#N)cc3c(=O)n4ccccc4nc32)c1	BoNT-A LC inh2 inconclusive, Bead autofluor 20190
Cc1ccc(NC(=O)COC(=O)Cn2c(C)csc2=O)cc1C	Bead autofluor 17233
Cc1ccc2c(c1)c1nc3ccccc3nc1n2CCN1CCOCC1	none
Cc1ccc(C)c2[nH]c(=O)c(CN(Cc3nnnn3C3CCCCC3)CC3CCCO3)cc12 (stereo not drawn)	none
CCc1ccccc1Nc1nc(N)nc(COC(=O)c2cccn2C)n1	Bead autofluor 21076
COc1ccc2nc(-c3ccccc3)cc(C(=O)OCC(=O)NC3CC3)c2c1	none (no result: PfHsp40 rescue)
CCCCNC(=S)NNC(=O)c1sccc1C	Bead autofluor 16469
Cc1ccc(CN=c2c([N+](=O)[O-])nn(-c3ccc(Cl)cc3)n2O)cc1	PfHsp40 rescue 51.9
CCN(c1cccc(C)c1)S(=O)(=O)c1cccc(C(=O)O)c1	Bead autofluor 23200
CCN(CC)S(=O)(=O)c1ccc2c(c1)c(=O)c(C(=O)NCCc1ccc(OC)c(OC)c1)cn2C	none
COC(=O)c1cc(Cl)c(NC(=O)/C=C/c2ccc(Cl)cc2)cc1OC	Bead autofluor 20164
O=C(NCc1ccco1)c1cc2n(n1)C(C(F)(F)F)CC(c1ccc(Cl)c(Cl)c1)N2 (stereo not drawn)	Bead autofluor 17695
CCOC(=O)c1[nH]c(C)c(C(=O)NCCCN2CCOCC2)c1C	none
O=C1CCCc2c1[nH]c1ccc(CN3CCCCC3)cc21	Bead autofluor 23077
CCOC(=O)c1ccc(Oc2cc(C)nc(Cl)n2)cc1	BoNT-F LC inh inconclusive, BoNT-A LC inh2 inconclusive
CCOc1ccc(C(CC(=O)O)NC(=O)c2ccco2)cc1 (stereo not drawn)	BoNT-A LC inh2 inconclusive, Bead autofluor 19729
C=CCn1c(SCC(=O)c2ccc(NS(=O)(=O)c3ccccc3)cc2)nnc1-c1cccs1	BoNT-A LC inh2 inconclusive, Bead autofluor 20128
NC(=O)c1ccc(SCC(=O)OCC(=O)NCc2ccco2)c([N+](=O)[O-])c1	none
Cc1cc(C(=O)N2CCCC(C(=O)c3cc(F)ccc3F)C2)c(C)o1 (stereo not drawn)	none
O=S(=O)(NCC1CCCO1)c1ccc(Br)cc1 (stereo not drawn)	PfHsp40 rescue 35
O=C(CCN1C(=O)/C(=C\C=C\c2ccccc2)SC1=S)Nc1ccc(C(=O)O)cc1	none
CCCCCCCC(=O)NC1=NC(=O)C(C)(C)S1	BoNT-F LC inh inconclusive
CCN(CC)c1ccc2cc(C(=O)Nc3ccccn3)c(=O)oc2c1	MazEF act active
O=C(c1ccco1)N1CCCSC1=Nc1ccccc1	Bead autofluor 21959
O=C(OCc1ccccc1F)c1ccc2c(c1)-c1ccccc1C2=O	Bead autofluor 19102
CC1CC(C)CN(C(=O)Cn2c(-c3nonc3N)nc3ccccc32)C1 (stereo not drawn)	none
COc1ccc(N(CC(=O)Nc2ccccc2C(N)=O)S(=O)(=O)c2ccc(C)c([N+](=O)[O-])c2)cc1	none
CN(CC(=O)Nc1ccc(F)c(F)c1F)C(=O)Cc1ccc(S(=O)(=O)N2CCOCC2)s1	none
O=C(CNC(=O)c1ccc(Br)cc1)NCCc1nc2ccccc2[nH]1	Bead autofluor 19972
Cc1ccc(C)c2c1cc(C)c1nnc(SCc3ccccn3)n12	Bead autofluor 26246
Cc1cc(=O)oc(C)c1C(=O)NCCN1CCOCC1	BoNT-A LC inh2 inconclusive, Bead autofluor 22773
CCOc1ccccc1C(=O)N(CN1CCCC1=O)c1cccc(Cl)c1	BoNT-A LC inh2 inconclusive, Bead autofluor 21571
O=C(N/N=C/C=C/c1ccccc1)c1cccc(Br)c1	MazEF act 53.5, PfHsp40 rescue inconclusive
Cc1ccc(C(=O)CC(=O)c2ccc(C(C)(C)C)cc2)cc1	PfHsp40 rescue 36
O=c1oc2ccccc2cc1-c1csc(Cc2nc(-c3ccc(Br)cc3)cs2)n1	BoNT-A LC inh2 inconclusive, Bead autofluor 16508
